From PubChem BioAssay (Tox21)
Inconclusive results are not listed. Unmarked numbers belong to inactive results. Calls follow the shape of the dose curve; as a rule, active = well fitted cell-killing curve with a large enough effect in the repeat runs; inconclusive = weak or mixed curves, or effect the other way; inactive = flat fitted curve, though single readings scatter.

assay: qHTS assay to identify small molecule antagonists of the constitutive androstane receptor (CAR) signaling pathway - cell viability counter screen (AID 1224837); conditions: HepG2-CYP2B6-hCAR viability, CellTiter-Fluor, 23 h, co-treated with 50 nM CITCO; series mostly up to 92.4 µM; activity change, negative = cytotoxicity: at the top concentration; also: nearly all actives have a fitted effect of over 45% in size
Method in brief: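 Cells are seeded, rested 4 hr at 37 C/5% CO2, dosed with compound (15-point series) and 50 nM CITCO, incubated a further 23 hr, and then CellTiter-Fluor reagent is added before fluorescence is read. The line is HepG2 with stable hCAR and CYP2B6-2.2kb.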
% is scaled to controls: 0 for no effect and ±100 for the full control effect.

Row | Compound | activity change, negative = cytotoxicity
1 | N=C(N=C(N)N)N1CCOCC1 | -0.0694% [at 42.5 µM]
2 | Cc1ccc(O)c([C@H](CCN(C(C)C)C(C)C)c2ccccc2)c1 | -15.3% [at 42.5 µM]
3 | C1CCC2OC2C1 (stereo not given) | 12.1%
4 | Cn1sccc1=O | 0.307%
5 | CCOC(=O)CC(=O)c1cc(F)c(Cl)nc1Cl | -6.16%
6 | CCN(CC)CCOC(=O)C1(c2ccccc2)CCCC1 | -1.41% [at 42.5 µM]
7 | O=C1CCCCCO1 | 0.828%
8 | CC(C)CCCCCCOC(=O)c1ccc(C(=O)OCCCCCCC(C)C)c(C(=O)OCCCCCCC(C)C)c1 | 2.01%
9 | O=C(c1ccccc1)c1ccc2n1CCC2C(=O)O (stereo not given) | 6.27% [at 42.5 µM]
10 | N#CCc1cccc(C(F)(F)F)c1 | 0.406%
11 | Cc1cc(NC(=O)C(=O)O)cc(C)c1Oc1ccc(O)c2c1CCC2 | 0.549%
12 | O=C(NS(=O)(=O)/C=C/c1cccs1)c1ccc(F)cc1Br | 11.7%
13 | COc1ccc([C@@H]2Sc3ccccc3N(CCN(C)C)C(=O)[C@@H]2OC(C)=O)cc1 | -5.03% [at 42.5 µM]
14 | CCOC(=O)C1=C(C)NC(C)=C(C(=O)OC)C1c1cccc([N+](=O)[O-])c1 (stereo not given) | -13.4% [at 42.5 µM]
15 | N#Cc1cc2ccccc2c2ccccc12 | -5.64%
16 | CCCCOC(O)CC (stereo not given) | 2.77%
17 | CC(C)c1ccccc1C(C)C | 4.96%
18 | CCCCCCCCC(CO)CCCCCC (stereo not given) | 7.45%
19 | C1=Cc2ccccc2C1 | -3.34%
20 | CCCCCCCCCCCCCCCBr | -13.5% [at 42.5 µM]
21 | COc1ccc2[nH]c(S(=O)Cc3ncc(C)c(OC)c3C)nc2n1 (stereo not given) | 16.1% [at 42.5 µM]
22 | N#Cc1c(F)cccc1F | 2.66%
23 | CN(C)CCCNCCCN | 0.098%
24 | COc1cc(C(C)(C)C)c(O)c(C(C)(C)C)c1 | 5.6%
25 | NCc1ccccc1 | 7.31%
